According to PubChem BioAssay (EPA / NIEHS):
Calls of active or inactive are those of the source. The calls were made as follows: active = hit-call score of the fitted dose curve at least 0.9, where 1 is the maximum; inactive = score below 0.9.

Experiments:
Conditions in all cases: mRNA level, 48 h; actives raise or lower the signal
[1] = read-out: Cytochrome P450 (CYP1A1), CYP1A1 (gene 1543); assay: LTEA_HepaRG_CYP1A1: Life Technologies and Expression Analysis (LTEA) Assay for Cytochrome P450 (CYP1A1) using HepaRG (AID 2283454)
Summary of the method: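 HepaRG, 48 h post-plating switched to serum-free induction medium; 8-pt conc-response (top 100 uM, half-log, 0.5% DMSO), duplicates, 48 h. Lysis in RLT, TaqMan qRT-PCR for CYP1A1; gain or loss vs DMSO.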

[2] = read-out: CFLAR gene, CFLAR (gene 8837); assay: LTEA_HepaRG_CFLAR: Life Technologies and Expression Analysis (LTEA) Assay for CFLAR gene using HepaRG (AID 2283455)
Summary of the method: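 HepaRG cells were plated for 48 h, switched to serum-free induction medium, then exposed in duplicate for 48 h to 8 concentrations (top 100 uM, half-log steps, 0.5% DMSO). CFLAR mRNA was measured by qRT-PCR, normalized to ACTB, GAPDH and POLR2A.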

[3] = read-out: Forkhead box O1 (FOXO1), FOXO1 (gene 2308); assay: LTEA_HepaRG_FOXO1: Life Technologies and Expression Analysis (LTEA) Assay for Forkhead box O1 (FOXO1) using HepaRG (AID 2283456)
Summary of the method: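 Differentiated human HepaRG cells in serum-free induction medium were exposed in duplicate for 48 h to eight half-log concentrations (top 100 uM, 0.5% DMSO). FOXO1 mRNA was measured by TaqMan qRT-PCR, normalised to ACTB, GAPDH and POLR2A, and fitted bidirectionally against DMSO.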

[4] = read-out: growth arrest and DNA damage 45 (GADD45A), GADD45A (gene 1647); assay: LTEA_HepaRG_GADD45A: Life Technologies and Expression Analysis (LTEA) Assay for growth arrest and DNA damage 45 (GADD45A) using HepaRG (AID 2283458)
Summary of the method: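 Differentiated HepaRG cells were exposed in duplicate for 48 h in serum-free induction medium to 8-point half-log concentrations up to 100 uM in 0.5% DMSO. GADD45A mRNA was measured by TaqMan qRT-PCR, normalized to ACTB, GAPDH and POLR2A, with bidirectional fitting versus DMSO.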

[5] = read-out: Forkhead box O3 (FOXO3), FOXO3 (gene 2309); assay: LTEA_HepaRG_FOXO3: Life Technologies and Expression Analysis (LTEA) Assay for Forkhead box O3 (FOXO3) using HepaRG (AID 2283459)
Summary of the method: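 Differentiated human HepaRG cells in serum-free induction medium were exposed in duplicate for 48 h to eight half-log concentrations up to 100 uM in 0.5% DMSO. FOXO3 mRNA was quantified by qRT-PCR, normalized to ACTB, GAPDH and POLR2A, with bidirectional fitting versus DMSO.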

[6] = read-out: ABC Transporter (ABCB1), ABCB1 (gene 5243); assay: LTEA_HepaRG_ABCB1: Life Technologies and Expression Analysis (LTEA) Assay for ABC Transporter (ABCB1) using HepaRG (AID 2283460)
Summary of the method: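 Differentiated human HepaRG cells, plated 48 h then switched to serum-free induction medium, were exposed in duplicate to eight half-log concentrations up to 100 uM in 0.5% DMSO for 48 h. ABCB1 mRNA was measured by TaqMan qRT-PCR, normalized to ACTB/GAPDH/POLR2A.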

[7] = read-out: growth arrest and DNA damage 45 (GADD45B), GADD45B (gene 4616); assay: LTEA_HepaRG_GADD45B: Life Technologies and Expression Analysis (LTEA) Assay for growth arrest and DNA damage 45 (GADD45B) using HepaRG (AID 2283461)
Summary of the method: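 HepaRG, ~100,000 cells/well, 48 h plating; serum-free induction medium; cpd 100 uM top, half-log x8, 0.5% DMSO, duplicate, 48 h; lysis in RLT, RNA isolation, qRT-PCR; norm ACTB/GAPDH/POLR2A; bidirectional fit vs DMSO.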

[8] = read-out: ABC Transporter (ABCC3), ABCC3 (gene 8714); assay: LTEA_HepaRG_ABCC3: Life Technologies and Expression Analysis (LTEA) Assay for ABC Transporter (ABCC3) using HepaRG (AID 2283462)
Summary of the method: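 Human HepaRG, 48 h dosing, 8-pt half-log series from 100 uM, 0.5% DMSO vehicle, duplicates. ABCC3 mRNA by TaqMan qRT-PCR, housekeeping-normalized; bidirectional curve fit vs DMSO.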

[9] = read-out: ABC Transporter (ABCB11), ABCB11 (gene 8647); assay: LTEA_HepaRG_ABCB11: Life Technologies and Expression Analysis (LTEA) Assay for ABC Transporter (ABCB11) using HepaRG (AID 2283463)
Summary of the method: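 Differentiated human HepaRG cells were exposed for 48 h in serum-free induction medium to eight half-log concentrations up to 100 uM in 0.5% DMSO. ABCB11 mRNA was quantified by qRT-PCR, normalized to ACTB, GAPDH and POLR2A, and fitted bidirectionally versus DMSO.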

[10] = read-out: ABC Transporter (ABCC2), ABCC2 (gene 1244); assay: LTEA_HepaRG_ABCC2: Life Technologies and Expression Analysis (LTEA) Assay for ABC Transporter (ABCC2) using HepaRG (AID 2283464)
Summary of the method: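 HepaRG, 48 h post-plating; serum-free induction medium; cpd 8-pt, 100 uM top, half-log, 0.5% DMSO, duplicate, 48 h. Readout: ABCC2 mRNA by qRT-PCR, norm. ACTB/GAPDH/POLR2A. Bidirectional fit vs DMSO baseline.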

[11] = read-out: Peroxisomal acyl-coenzyme A oxidase 1 (ACOX1) gene, ACOX1 (gene 51); assay: LTEA_HepaRG_ACOX1: Life Technologies and Expression Analysis (LTEA) Assay for Peroxisomal acyl-coenzyme A oxidase 1 (ACOX1) gene using HepaRG (AID 2283467)
Summary of the method: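 Differentiated human HepaRG cells were exposed in duplicate for 48 h in serum-free induction medium to eight half-log concentrations up to 100 uM in 0.5% DMSO. ACOX1 mRNA was then quantified by TaqMan qRT-PCR, normalized to ACTB, GAPDH and POLR2A.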

[12] = read-out: Alkaline Phosphatase, Placental (ALPP) gene, ALPP (gene 250); assay: LTEA_HepaRG_ALPP: Life Technologies and Expression Analysis (LTEA) Assay for Alkaline Phosphatase, Placental (ALPP) gene using HepaRG (AID 2283468)
Summary of the method: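 HepaRG, 48 h plating then 48 h dosing, serum-free induction medium, 0.5% DMSO. 8 conc, half-log, max 100 uM, duplicates. Endpoint: ALPP transcript by qRT-PCR, housekeeping-normalized; gain or loss fitted vs DMSO.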

[13] = read-out: Bcl-2 (BAD) gene, BAD (gene 572); assay: LTEA_HepaRG_BAD: Life Technologies and Expression Analysis (LTEA) Assay for Bcl-2 (BAD) gene using HepaRG (AID 2283469)
Summary of the method: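 Differentiated human HepaRG cells in serum-free induction medium were exposed in duplicate for 48 h to eight concentrations (top 100 uM, half-log steps, 0.5% DMSO). BAD mRNA was quantified by qRT-PCR normalised to ACTB, GAPDH and POLR2A, with bidirectional fitting versus DMSO.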

[14] = read-out: Bcl-2 (BAX) gene, BAX (gene 581); assay: LTEA_HepaRG_BAX: Life Technologies and Expression Analysis (LTEA) Assay for Bcl-2 (BAX) gene using HepaRG (AID 2283470)
Summary of the method: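 Differentiated human HepaRG cells, plated 48 h then switched to serum-free induction medium, were exposed 48 h to 8 half-log concentrations up to 100 uM in 0.5% DMSO; BAX mRNA measured by qRT-PCR, normalized to ACTB, GAPDH, POLR2A.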

[15] = read-out: adenosine kinase (ADK) gene, ADK (gene 132); assay: LTEA_HepaRG_ADK: Life Technologies and Expression Analysis (LTEA) Assay for adenosine kinase (ADK) gene using HepaRG (AID 2283471)
Summary of the method: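 Differentiated HepaRG cells dosed 48 h in serum-free induction medium, 0.5% DMSO vehicle, eight half-log concentrations from 100 uM, in duplicate. ADK mRNA by TaqMan qRT-PCR normalised to ACTB, GAPDH, POLR2A; bidirectional fit versus DMSO.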

[16] = read-out: Alpha-fetoprotein (AFP) gene, AFP (gene 174); assay: LTEA_HepaRG_AFP: Life Technologies and Expression Analysis (LTEA) Assay for Alpha-fetoprotein (AFP) gene using HepaRG (AID 2283472)
Summary of the method: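 Human HepaRG cells plated 48 h, then switched to serum-free induction medium and exposed in duplicate for 48 h to 8-point half-log series from 100 uM in 0.5% DMSO. AFP mRNA by qRT-PCR, normalized to ACTB, GAPDH, POLR2A; bidirectional fit versus DMSO.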

BCL2L11 (gene 10018) = assay: LTEA_HepaRG_BCL2L11: Life Technologies and Expression Analysis (LTEA) Assay for Bcl-2 (BCL2L11) gene using HepaRG (AID 2283473)
Summary of the method: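 Read-out is BCL2L11 transcript level by qRT-PCR, normalized to three housekeeping genes and fitted bidirectionally against 0.5% DMSO vehicle. HepaRG cells received chemicals for 48 h in serum-free induction medium, 100 uM down in half-log dilutions.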

[17] = read-out: Broad substrate specificity ATP-binding cassette transporter ABCG2 (Homo sapiens) (UniProt Q9UNQ0); assay: LTEA_HepaRG_ABCG2: Life Technologies and Expression Analysis (LTEA) Assay for ABC Transporter (ABCG2) using HepaRG (AID 2283465)
Summary of the method: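 Differentiated HepaRG cells in serum-free induction medium were exposed for 48 h, in duplicate, to eight half-log concentrations up to 100 uM in 0.5% DMSO. ABCG2 mRNA was measured by TaqMan qRT-PCR, normalized to ACTB, GAPDH and POLR2A, and fitted bidirectionally versus DMSO.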

Broad substrate specificity ATP-binding cassette transporter ABCG2 (Homo sapiens), sequence (Q9UNQ0 whole entry, looked up): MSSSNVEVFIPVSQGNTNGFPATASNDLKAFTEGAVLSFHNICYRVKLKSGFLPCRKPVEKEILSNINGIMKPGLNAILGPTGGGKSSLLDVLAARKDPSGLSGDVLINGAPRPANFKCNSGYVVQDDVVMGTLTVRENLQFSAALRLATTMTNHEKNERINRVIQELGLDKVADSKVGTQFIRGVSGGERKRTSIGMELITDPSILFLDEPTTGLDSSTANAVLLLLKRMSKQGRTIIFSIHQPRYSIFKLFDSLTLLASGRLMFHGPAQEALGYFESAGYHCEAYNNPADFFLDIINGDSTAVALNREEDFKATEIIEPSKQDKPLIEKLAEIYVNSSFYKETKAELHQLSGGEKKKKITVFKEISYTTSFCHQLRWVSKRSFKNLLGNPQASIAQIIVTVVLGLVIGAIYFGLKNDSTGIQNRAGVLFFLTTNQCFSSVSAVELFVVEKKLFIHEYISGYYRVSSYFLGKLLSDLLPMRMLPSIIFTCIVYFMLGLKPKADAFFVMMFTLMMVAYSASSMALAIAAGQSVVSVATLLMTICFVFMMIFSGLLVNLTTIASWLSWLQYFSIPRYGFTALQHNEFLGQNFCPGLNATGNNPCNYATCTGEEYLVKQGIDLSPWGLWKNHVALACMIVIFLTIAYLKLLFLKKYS

Structure (SMILES): CCNc1nc(Cl)nc(NC(C)(C)C#N)n1
- AC50 [1]: 24.9 µM (active)
- outcome [2]: inactive
- outcome [3]: inactive
- outcome [4]: inactive
- outcome [5]: inactive
- outcome [6]: inactive
- outcome [7]: inactive
- outcome [8]: inactive
- outcome [9]: inactive
- AC50 [10]: 5.92 µM (active)
- outcome [11]: inactive
- outcome [12]: inactive
- outcome [13]: inactive
- outcome [14]: inactive
- outcome [15]: inactive
- outcome [16]: inactive
- outcome (BCL2L11 (gene 10018)): inactive

Structure (SMILES): CNc1cnn(-c2cccc(C(F)(F)F)c2)c(=O)c1Cl
- AC50 [1]: 3.99 µM (active)
- outcome [2]: inactive
- outcome [3]: inactive
- outcome [4]: inactive
- AC50 [5]: 31.1 µM (active)
- AC50 [6]: 74.9 µM (active)
- AC50 [7]: 50 µM (active)
- outcome [8]: inactive
- AC50 [9]: 20.1 µM (active)
- outcome [10]: inactive
- outcome [11]: inactive
- outcome [12]: inactive
- outcome [13]: inactive
- outcome [14]: inactive
- outcome [15]: inactive
- AC50 [16]: 22 µM (active)
- outcome (BCL2L11 (gene 10018)): inactive

Structure (SMILES): CCOP(=S)(Oc1cnc(C(C)(C)C)nc1)OC(C)C (stereo not drawn)
- AC50 [1]: 35 µM (active)
- outcome [2]: inactive
- outcome [3]: inactive
- outcome [4]: inactive
- outcome [5]: inactive
- AC50 [6]: 19.4 µM (active)
- outcome [7]: inactive
- outcome [8]: inactive
- AC50 [9]: 1.84 µM (active)
- outcome [10]: inactive
- AC50 [11]: 2.27 µM (active)
- outcome [12]: inactive
- outcome [13]: inactive
- outcome [14]: inactive
- outcome [15]: inactive
- AC50 [16]: 19.4 µM (active)
- outcome (BCL2L11 (gene 10018)): inactive

Structure (SMILES): CC(C1CC1)C(O)(Cn1cncn1)c1ccc(Cl)cc1 (stereo not drawn)
- AC50 [1]: 17 µM (active)
- outcome [2]: inactive
- outcome [3]: inactive
- outcome [4]: inactive
- outcome [5]: inactive
- AC50 [6]: 13.1 µM (active)
- outcome [7]: inactive
- outcome [8]: inactive
- outcome [9]: inactive
- outcome [10]: inactive
- outcome [11]: inactive
- outcome [13]: inactive
- outcome [14]: inactive
- outcome [15]: inactive
- AC50 [16]: 20.5 µM (active)
- outcome (BCL2L11 (gene 10018)): inactive

Structure (SMILES): O=C(O)c1cc(Oc2ccc(C(F)(F)F)cc2Cl)ccc1[N+](=O)[O-]
- AC50 [1]: 50 µM (active)
- outcome [2]: inactive
- outcome [3]: inactive
- outcome [5]: inactive
- AC50 [6]: 50 µM (active)
- outcome [8]: inactive
- outcome [9]: inactive
- AC50 [10]: 50 µM (active)
- AC50 [17]: 2.98 µM (active)
- AC50 [11]: 28.4 µM (active)
- outcome [12]: inactive
- outcome [13]: inactive
- outcome [14]: inactive
- outcome [15]: inactive
- outcome [16]: inactive
- outcome (BCL2L11 (gene 10018)): inactive
